# In publication PMC8384837, “Expanding the binding specificity for RNA recognition by a PUF domain”:
# Columns and labels:
# Assay in all cases: yeast three-hybrid, YBZ-1, SC-Leu-His + 0.5 mM 3-AT, 4 days
# Conditions in all cases: tags: N-Gal4 AD-HA kept; label: inside an RPR1-promoter hybrid RNA with tandem MS2 sites; ssRNA
# PUM1 PUF domain R3-MRY = PUM1 PUF domain R3-MRY (Homo sapiens, UniProt Q14671 828-1176, C935M;Q939Y)
# Outline: (§1)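 A centromeric plasmid in strain YBZ-1 co-expressed Pumilio-1 PUF domain libraries, randomized at the three base-contacting residues of each repeat, with matching RNA elements; the strain carries a LexA–MS2 coat fusion and a HIS3 reporter. After four days on SC-Leu (input) or SC-Leu-His + 0.5 mM 3-AT (selection), the repeat regions were PCR-amplified and Illumina-sequenced. The interaction score is the log change in variant frequency from input to selection, using log2 and a pseudocount of 1 where absent.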
# PUM1 PUF domain R3-RRA = PUM1 PUF domain R3-RRA (Homo sapiens, UniProt Q14671 828-1176, C935R;Q939A)
# Outline: as §1
# PUM1 PUF domain R1-GYR = PUM1 PUF domain R1-GYR (Homo sapiens, UniProt Q14671 828-1176, S863G;R864Y;Q867R)
# Outline: as §1
# PUM1 PUF domain R5-RRH = PUM1 PUF domain R5-RRH (Homo sapiens, UniProt Q14671 828-1176, C1007R;Q1011H)
# Outline: as §1
# PUM1 PUF domain R5-RHA = PUM1 PUF domain R5-RHA (Homo sapiens, UniProt Q14671 828-1176, C1007R;R1008H;Q1011A)
# Outline: as §1
# PUM1 PUF domain R1-KYQ = PUM1 PUF domain R1-KYQ (Homo sapiens, UniProt Q14671 828-1176, S863K;R864Y)
# Outline: as §1
# PUM1 PUF domain R5-GVQ = PUM1 PUF domain R5-GVQ (Homo sapiens, UniProt Q14671 828-1176, C1007G;R1008V)
# Outline: as §1
# PUM1 PUF domain R5-ESE = PUM1 PUF domain R5-ESE (Homo sapiens, UniProt Q14671 828-1176, C1007E;R1008S;Q1011E)
# Outline: as §1
# PUM1 PUF domain R3-QCD = PUM1 PUF domain R3-QCD (Homo sapiens, UniProt Q14671 828-1176, C935Q;R936C;Q939D)
# Outline: as §1
# PUM1 PUF domain R3-APD = PUM1 PUF domain R3-APD (Homo sapiens, UniProt Q14671 828-1176, C935A;R936P;Q939D)
# Outline: as §1
# PUM1 PUF domain R3-IWD = PUM1 PUF domain R3-IWD (Homo sapiens, UniProt Q14671 828-1176, C935I;R936W;Q939D)
# Outline: as §1
# PUM1 PUF domain R8-RWW = PUM1 PUF domain R8-RWW (Homo sapiens, UniProt Q14671 828-1176, N1122R;Y1123W;Q1126W)
# Outline: as §1
# PUM1 PUF domain R4-APC = PUM1 PUF domain R4-APC (Homo sapiens, UniProt Q14671 828-1176, N971A;H972P;Q975C)
# Outline: as §1
# PUM1 PUF domain R4-CRG = PUM1 PUF domain R4-CRG (Homo sapiens, UniProt Q14671 828-1176, N971C;H972R;Q975G)
# Outline: as §1
# PUM1 PUF domain R4-DWS = PUM1 PUF domain R4-DWS (Homo sapiens, UniProt Q14671 828-1176, N971D;H972W;Q975S)
# Outline: as §1
# PUM1 PUF domain R5-LYS = PUM1 PUF domain R5-LYS (Homo sapiens, UniProt Q14671 828-1176, C1007L;R1008Y;Q1011S)
# Outline: as §1
# PUM1 PUF domain R4-VGY = PUM1 PUF domain R4-VGY (Homo sapiens, UniProt Q14671 828-1176, N971V;H972G;Q975Y)
# Outline: as §1
# PUM1 PUF domain R4-DHQ = PUM1 PUF domain R4-DHQ (Homo sapiens, UniProt Q14671 828-1176, N971D)
# Outline: as §1
# PUM1 PUF domain R4-HNL = PUM1 PUF domain R4-HNL (Homo sapiens, UniProt Q14671 828-1176, N971H;H972N;Q975L)
# Outline: as §1
# PUM1 PUF domain R8-QFC = PUM1 PUF domain R8-QFC (Homo sapiens, UniProt Q14671 828-1176, N1122Q;Y1123F;Q1126C)
# Outline: as §1
# Chain of PUM1 PUF domain R4-DWS (Q14671 828-1176 N971D/H972W/Q975S): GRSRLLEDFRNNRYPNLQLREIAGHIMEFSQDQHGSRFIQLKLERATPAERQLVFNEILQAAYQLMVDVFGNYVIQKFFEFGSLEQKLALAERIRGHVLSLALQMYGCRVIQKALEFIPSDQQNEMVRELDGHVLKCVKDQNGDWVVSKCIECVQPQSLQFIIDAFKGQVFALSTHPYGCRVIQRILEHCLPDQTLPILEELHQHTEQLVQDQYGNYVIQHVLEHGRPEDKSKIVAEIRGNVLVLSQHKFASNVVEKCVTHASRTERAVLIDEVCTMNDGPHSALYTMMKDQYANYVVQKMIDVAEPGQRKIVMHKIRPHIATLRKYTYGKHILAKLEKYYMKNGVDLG
# Chain of PUM1 PUF domain R5-RHA (Q14671 828-1176 C1007R/R1008H/Q1011A): as the sequence (Q14671 828-1176 N971D/H972W/Q975S) above, with D144N, W145H, S148Q, C180R, R181H, Q184A counted along it
# Chain of PUM1 PUF domain R4-APC (Q14671 828-1176 N971A/H972P/Q975C): as the sequence (Q14671 828-1176 N971D/H972W/Q975S) above, with D144A, W145P, S148C counted along it
# Chain of PUM1 PUF domain R5-RRH (Q14671 828-1176 C1007R/Q1011H): as the sequence (Q14671 828-1176 N971D/H972W/Q975S) above, with D144N, W145H, S148Q, C180R, Q184H counted along it
# Chain of PUM1 PUF domain R8-RWW (Q14671 828-1176 N1122R/Y1123W/Q1126W): as the sequence (Q14671 828-1176 N971D/H972W/Q975S) above, with D144N, W145H, S148Q, N295R, Y296W, Q299W counted along it
# Chain of PUM1 PUF domain R4-DHQ (Q14671 828-1176 N971D): as the sequence (Q14671 828-1176 N971D/H972W/Q975S) above, with W145H, S148Q counted along it
# Chain of PUM1 PUF domain R4-CRG (Q14671 828-1176 N971C/H972R/Q975G): as the sequence (Q14671 828-1176 N971D/H972W/Q975S) above, with D144C, W145R, S148G counted along it
# Chain of PUM1 PUF domain R4-HNL (Q14671 828-1176 N971H/H972N/Q975L): as the sequence (Q14671 828-1176 N971D/H972W/Q975S) above, with D144H, W145N, S148L counted along it
# Chain of PUM1 PUF domain R5-GVQ (Q14671 828-1176 C1007G/R1008V): as the sequence (Q14671 828-1176 N971D/H972W/Q975S) above, with D144N, W145H, S148Q, C180G, R181V counted along it
# Chain of PUM1 PUF domain R1-GYR (Q14671 828-1176 S863G/R864Y/Q867R): as the sequence (Q14671 828-1176 N971D/H972W/Q975S) above, with S36G, R37Y, Q40R, D144N, W145H, S148Q counted along it
# Chain of PUM1 PUF domain R3-APD (Q14671 828-1176 C935A/R936P/Q939D): as the sequence (Q14671 828-1176 N971D/H972W/Q975S) above, with C108A, R109P, Q112D, D144N, W145H, S148Q counted along it
# Chain of PUM1 PUF domain R5-LYS (Q14671 828-1176 C1007L/R1008Y/Q1011S): as the sequence (Q14671 828-1176 N971D/H972W/Q975S) above, with D144N, W145H, S148Q, C180L, R181Y, Q184S counted along it
# Chain of PUM1 PUF domain R3-MRY (Q14671 828-1176 C935M/Q939Y): as the sequence (Q14671 828-1176 N971D/H972W/Q975S) above, with C108M, Q112Y, D144N, W145H, S148Q counted along it
# Chain of PUM1 PUF domain R3-QCD (Q14671 828-1176 C935Q/R936C/Q939D): as the sequence (Q14671 828-1176 N971D/H972W/Q975S) above, with C108Q, R109C, Q112D, D144N, W145H, S148Q counted along it
# Chain of PUM1 PUF domain R5-ESE (Q14671 828-1176 C1007E/R1008S/Q1011E): as the sequence (Q14671 828-1176 N971D/H972W/Q975S) above, with D144N, W145H, S148Q, C180E, R181S, Q184E counted along it
# Chain of PUM1 PUF domain R3-IWD (Q14671 828-1176 C935I/R936W/Q939D): as the sequence (Q14671 828-1176 N971D/H972W/Q975S) above, with C108I, R109W, Q112D, D144N, W145H, S148Q counted along it
# Chain of PUM1 PUF domain R8-QFC (Q14671 828-1176 N1122Q/Y1123F/Q1126C): as the sequence (Q14671 828-1176 N971D/H972W/Q975S) above, with D144N, W145H, S148Q, N295Q, Y296F, Q299C counted along it
# Chain of PUM1 PUF domain R3-RRA (Q14671 828-1176 C935R/Q939A): as the sequence (Q14671 828-1176 N971D/H972W/Q975S) above, with C108R, Q112A, D144N, W145H, S148Q counted along it
# Chain of PUM1 PUF domain R4-VGY (Q14671 828-1176 N971V/H972G/Q975Y): as the sequence (Q14671 828-1176 N971D/H972W/Q975S) above, with D144V, W145G, S148Y counted along it
# Chain of PUM1 PUF domain R1-KYQ (Q14671 828-1176 S863K/R864Y): as the sequence (Q14671 828-1176 N971D/H972W/Q975S) above, with S36K, R37Y, D144N, W145H, S148Q counted along it
sequence,measurement,setting,value
GGCUAGAACUAGUGGAUCCCCCGGCGCCCGGCGGCUCGAGCCCGGGUAAGUGUAAUUAGUCUGCAUGCCGCCGGGCGCCAUGCCUGCAGGUCGACUCUAGAAAACAUG,binding signal,PUM1 PUF domain R3-MRY,1.32 log2 enrichment (interaction score)
same,binding signal,PUM1 PUF domain R3-RRA,3.19 log2 enrichment (interaction score)
GGCUAGAACUAGUGGAUCCCCCGGCGCCCGGCGGCUCGAGCCCGGGUAAGUGUAAAUUGUCUGCAUGCCGCCGGGCGCCAUGCCUGCAGGUCGACUCUAGAAAACAUG,binding signal,PUM1 PUF domain R1-GYR,2.71 log2 enrichment (interaction score)
GGCUAGAACUAGUGGAUCCCCCGGCGCCCGGCGGCUCGAGCCCGGGUAAGUGUCAAUAGUCUGCAUGCCGCCGGGCGCCAUGCCUGCAGGUCGACUCUAGAAAACAUG,binding signal,PUM1 PUF domain R5-RRH,5.57 log2 enrichment (interaction score)
same,binding signal,PUM1 PUF domain R5-RHA,5.53 log2 enrichment (interaction score)
GGCUAGAACUAGUGGAUCCCCCGGCGCCCGGCGGCUCGAGCCCGGGUAAGUGUAAAUCGUCUGCAUGCCGCCGGGCGCCAUGCCUGCAGGUCGACUCUAGAAAACAUG,binding signal,PUM1 PUF domain R1-GYR,4.99 log2 enrichment (interaction score)
same,binding signal,PUM1 PUF domain R1-KYQ,4.96 log2 enrichment (interaction score)
GGCUAGAACUAGUGGAUCCCCCGGCGCCCGGCGGCUCGAGCCCGGGUAAGUGUGAAUAGUCUGCAUGCCGCCGGGCGCCAUGCCUGCAGGUCGACUCUAGAAAACAUG,binding signal,PUM1 PUF domain R5-RRH,1.47 log2 enrichment (interaction score)
same,binding signal,PUM1 PUF domain R5-GVQ,2.24 log2 enrichment (interaction score)
same,binding signal,PUM1 PUF domain R5-ESE,2.77 log2 enrichment (interaction score)
GGCUAGAACUAGUGGAUCCCCCGGCGCCCGGCGGCUCGAGCCCGGGUAAGUGUAAGUAGUCUGCAUGCCGCCGGGCGCCAUGCCUGCAGGUCGACUCUAGAAAACAUG,binding signal,PUM1 PUF domain R3-MRY,4.3 log2 enrichment (interaction score)
same,binding signal,PUM1 PUF domain R3-QCD,3.09 log2 enrichment (interaction score)
same,binding signal,PUM1 PUF domain R3-APD,6.54 log2 enrichment (interaction score)
same,binding signal,PUM1 PUF domain R3-IWD,4.83 log2 enrichment (interaction score)
GGCUAGAACUAGUGGAUCCCCCGGCGCCCGGCGGCUCGAGCCCGGGUAAGUGUAAAUAGUCUGCAUGCCGCCGGGCGCCAUGCCUGCAGGUCGACUCUAGAAAACAUG,binding signal,PUM1 PUF domain R5-RRH,1.96 log2 enrichment (interaction score)
same,binding signal,PUM1 PUF domain R3-APD,4.44 log2 enrichment (interaction score)
same,binding signal,PUM1 PUF domain R8-RWW,4.93 log2 enrichment (interaction score)
same,binding signal,PUM1 PUF domain R4-APC,4.14 log2 enrichment (interaction score)
same,binding signal,PUM1 PUF domain R5-RHA,2.93 log2 enrichment (interaction score)
same,binding signal,PUM1 PUF domain R4-CRG,4.02 log2 enrichment (interaction score)
same,binding signal,PUM1 PUF domain R4-DWS,2.39 log2 enrichment (interaction score)
same,binding signal,PUM1 PUF domain R5-LYS,3.11 log2 enrichment (interaction score)
same,binding signal,PUM1 PUF domain R4-VGY,2.38 log2 enrichment (interaction score)
GGCUAGAACUAGUGGAUCCCCCGGCGCCCGGCGGCUCGAGCCCGGGUAAGUGUACAUAGUCUGCAUGCCGCCGGGCGCCAUGCCUGCAGGUCGACUCUAGAAAACAUG,binding signal,PUM1 PUF domain R4-APC,1.88 log2 enrichment (interaction score)
same,binding signal,PUM1 PUF domain R4-DHQ,2.4 log2 enrichment (interaction score)
same,binding signal,PUM1 PUF domain R4-HNL,2.04 log2 enrichment (interaction score)
same,binding signal,PUM1 PUF domain R4-DWS,2.51 log2 enrichment (interaction score)
GGCUAGAACUAGUGGAUCCCCCGGCGCCCGGCGGCUCGAGCCCGGGUAAGCGUAAAUAGUCUGCAUGCCGCCGGGCGCCAUGCCUGCAGGUCGACUCUAGAAAACAUG,binding signal,PUM1 PUF domain R8-RWW,5.89 log2 enrichment (interaction score)
same,binding signal,PUM1 PUF domain R8-QFC,3.87 log2 enrichment (interaction score)
GGCUAGAACUAGUGGAUCCCCCGGCGCCCGGCGGCUCGAGCCCGGGUAAGUGUAUAUAGUCUGCAUGCCGCCGGGCGCCAUGCCUGCAGGUCGACUCUAGAAAACAUG,binding signal,PUM1 PUF domain R4-APC,3.17 log2 enrichment (interaction score)
same,binding signal,PUM1 PUF domain R4-DHQ,5.32 log2 enrichment (interaction score)
same,binding signal,PUM1 PUF domain R4-CRG,1.29 log2 enrichment (interaction score)
same,binding signal,PUM1 PUF domain R4-HNL,3.45 log2 enrichment (interaction score)
same,binding signal,PUM1 PUF domain R4-DWS,5.96 log2 enrichment (interaction score)
GGCUAGAACUAGUGGAUCCCCCGGCGCCCGGCGGCUCGAGCCCGGGUAAGUGUUAAUAGUCUGCAUGCCGCCGGGCGCCAUGCCUGCAGGUCGACUCUAGAAAACAUG,binding signal,PUM1 PUF domain R5-RHA,5.76 log2 enrichment (interaction score)
same,binding signal,PUM1 PUF domain R5-LYS,3.82 log2 enrichment (interaction score)
same,binding signal,PUM1 PUF domain R5-GVQ,2.71 log2 enrichment (interaction score)
